Records with an inconclusive call do not appear. Calls of active or inactive are those of the source. Calls follow the shape of the dose curve; as a rule, active = well fitted curve in the direction sought with a large enough effect; inconclusive = small, poorly fitted or top-dose-only effect, or another doubt; inactive = no such curve, though single readings can be large; an effect the other way counts as inactive or inconclusive.
Tests used:
[1] = Cellular Toxicity (caspase-3) SK-N-SH (AID 661);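 also: 0% = DMSO basal and 100% = 10 µM staurosporine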
Procedure, shortened: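 Caspase 3/7 activation is measured as a luminescence increase from aminoluciferin released by substrate cleavage in SK-N-SH cells after 16 hr compound treatment; values are AC50 from concentration-response curves.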

[2] = Cellular Toxicity (caspase-3) H-4-II-E (AID 663); conditions: H-4-II-E rat hepatoma, scaled: DMSO 0%, 100 µM tamoxifen 100%; at 92.2 µM (top of the series);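 also: cells exposed to compound for 16 hr before readout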
Procedure, shortened: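 Rat hepatoma H-4-II-E cells (1500/well) plated 5 hr, then exposed to compound titrations for 16 hr at 37 °C. Caspase-Glo 3/7 luminescence read after 20 min at RT; data normalized to DMSO and 100 uM tamoxifen, AC50 from Hill fits.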

[3] = Cellular Toxicity (caspase-3) Hek293 (AID 664); conditions: HEK293 caspase-3 activation, DMSO = 0%, 100 µM tamoxifen = 100%; at 92.2 µM (top of the series);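 also: cells exposed to compound for 16 h at 37 °C before readout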
Procedure, shortened: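 Activation of caspase-3/7 is measured as increased luminescence from cleaved peptide-aminoluciferin substrate in HEK293 cells treated 16 hours at 37 °C. AC50 values come from Hill-equation fits of concentration-response data.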

[4] = Cellular Toxicity (caspase-3) N2a (AID 665);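 also: compound exposure lasted 16 h at 37 °C before readout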
Procedure, shortened: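 Plated mouse neuroblastoma N2a cells received titrated compounds for 16 h in complete medium. Caspase activity was then detected with a peptide-aminoluciferin luminescent reagent.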

[5] = Cellular Toxicity (caspase-3) NIH 3T3 (AID 666);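 also: 0% = DMSO basal and 100% = 100 µM tamoxifen stimulation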
Procedure, shortened: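 Concentration-response qHTS in NIH 3T3 mouse fibroblasts scores caspase-3/7 activation as rising luminescence after 16 hr compound exposure. Signals are scaled between DMSO-only and 100 uM tamoxifen.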

[6] = Cellular Toxicity (caspase-3) Renal Proximal Tubule (AID 667); conditions: Potency: caspase-3 activation;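 also: cells exposed to compound for 16 hours at 37 °C before detection; 0% = DMSO basal and 100% = 10 µM staurosporine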
Procedure, shortened: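 Caspase-Glo 3/7 read-out, rat primary kidney proximal tubule cells. Compound exposure 16 h, 37 °C; detection after 1 h at RT. Activity scaled to DMSO and 10 uM staurosporine.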

[7] = molecular target: Cytochrome P450 3A4 (Homo sapiens) (UniProt P08684); experiment: qHTS Assay for Inhibitors and Substrates of Cytochrome P450 3A4 (AID 884); also: nearly all actives have a fitted effect of over 50% in size; also: potency is read from the fitted curve at half-maximal effect
Procedure, shortened: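 20 nM human CYP3A4 with 25 uM Luciferin-PPXE (at KM) in 200 mM KPO4, preincubated 10 min with compound; NADPH regeneration started a 60 min RT reaction. Luciferin detected by luminescence, normalized to 57 uM ketoconazole as full inhibition.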

[8] = Cell Viability - LYMP2-001 (AID 921);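 also: cells exposed to compound for 24 h at 37 °C; 0% = DMSO only and full inhibition = tetraoctylammonium bromide control wells; nearly all actives have a fitted effect of over 70% in size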
Procedure, shortened: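 A lymphoblastoid cell line of human origin was treated with library compounds across a concentration series for 24 hours, and viable cell number was estimated from ATP-driven luciferase light output. Hill modeling gave AC50.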

[9] = MultiTox-Fluor Cytotoxicity Assay - LYMP1-001 - Dead Cells (AID 946)
Procedure, shortened: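 Cytotoxicity as increased dead-cell protease fluorescence (bis-AAF-R110, 485/520 nm), read 60 min after MultiTox-Fluor reagent. Human lymphoblastoid line exposed 16 h; Hill-fitted AC50, with DMSO as 0% and 15 uM tetraoctylammonium bromide as 100%.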

[10] = MultiTox-Fluor Cytotoxicity Assay - LYMP1-001 - Live Cells (AID 947);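 also: 0% = DMSO only and full inhibition = tetraoctylammonium bromide control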
[11] = Cell Viability - LYMP1-002 - Assay at 16 hr (AID 948);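 also: 0% = DMSO alone and full effect = 92 µM tetraoctylammonium bromide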
Procedure, shortened: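 In this qHTS, lymphoblastoid LYMP1-002 cells (human) receive compounds for 16 hr at 37 C. Viability is taken from CellTiter-Glo ATP luminescence, and AC50 derives from standard Hill fits.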

[12] = MultiTox-Fluor Cytotoxicity Assay - LYMP1-002 - Live Cells (AID 955); also: % is scaled to controls: 0 for no effect and ±100 for the full control effect
Procedure, shortened: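 Cytotoxicity in the human lymphoblastoid line LYMP1-002 is measured as loss of live-cell protease activity after 16 h treatment in complete culture medium. AC50 is derived from Hill-equation fits of qHTS concentration-response data.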

[13] = MultiTox-Fluor Cytotoxicity Assay - LYMP1-002 - Dead Cells (AID 960); also: nearly all actives have a fitted effect of over 60% in size
Procedure, shortened: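 Acute cytotoxicity in a human lymphoblastoid line is scored as rising dead-cell protease signal after 16 hr exposure at 37 C, measured fluorometrically (485/520).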

[14] = MultiTox-Fluor Cytotoxicity Assay - LYMP1-003 - Dead Cells (AID 961); also: nearly all actives have a fitted effect of over 70% in size
Procedure, shortened: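 Dead-cell protease release, detected as bis-AAF-R110 fluorescence at 485/520 nm, was measured in LYMP1-003 cells after 16 h compound treatment at 37 C. AC50 values came from Hill-modeled qHTS curves normalized to DMSO (0%) and 15 uM tetraoctylammonium bromide (100%).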

[15] = Cell Viability - LYMP1-003 - Assay at 24 hr (AID 963);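 also: plate controls were DMSO only for no effect and tetraoctylammonium bromide positive control for full effect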
Procedure, shortened: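 Acute toxicity in LYMP1-003 lymphoblastoid cells: 24 hr compound treatment at 37 C, ATP measured with CellTiter-Glo after 30 min at room temperature. AC50 derived by fitting the Hill equation to qHTS titrations.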

[16] = Cell Viability - LYMP1-003 - Assay at 40 hr (AID 964); also: % is scaled to controls: 0 for no effect and ±100 for the full control effect; nearly all actives have a fitted effect of over 60% in size
Procedure, shortened: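 This qHTS cytotoxicity screen treats human lymphoblastoid cells (LYMP1-003) with compounds for 40 hr and quantifies cellular ATP via luciferase luminescence.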

[17] = Cell Viability - LYMP2-003 (AID 965);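 also: cells exposed to compounds for 24 h before reading; 0% = DMSO only and full effect = 92 µM tetraoctylammonium bromide; nearly all actives have a fitted effect of over 50% in size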
Procedure, shortened: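 qHTS, human lymphoblastoid line, 2500 cells/well, complete medium. 24 h drug, 37 C. ATP-based luminescent readout; Hill-fit AC50.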

[18] = MultiTox-Fluor Cytotoxicity Assay - LYMP1-003 - Live Cells (AID 962);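 also: 0% = DMSO only and full loss = 92 µM tetraoctylammonium bromide; cytotoxic hits lower the live-cell protease signal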
Procedure, shortened: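 Cells plated at 2500 per well and incubated 5 hr; compounds added and incubated 16 hr at 37 C; MultiTox-Fluor reagent added for 60 min at room temperature; fluorescence of liberated AFC measured at 405/510 nm.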

[19] = molecular target: Cytochrome P450 3A4 (Homo sapiens) (UniProt P08684); experiment: qHTS Assay for Activators of Cytochrome P450 3A4 (AID 885); also: nearly all actives have a fitted effect of over 65% in size
Procedure, shortened: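 Signal was normalized against complete inhibition by 57 uM ketoconazole. The reaction used 20nM CYP3A4 with 25uM Luciferin-PPXE, 10-min compound preincubation and a 60-min NADPH-supported step at RT.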

Chain of Cytochrome P450 3A4 (Homo sapiens) (P08684 whole entry, looked up): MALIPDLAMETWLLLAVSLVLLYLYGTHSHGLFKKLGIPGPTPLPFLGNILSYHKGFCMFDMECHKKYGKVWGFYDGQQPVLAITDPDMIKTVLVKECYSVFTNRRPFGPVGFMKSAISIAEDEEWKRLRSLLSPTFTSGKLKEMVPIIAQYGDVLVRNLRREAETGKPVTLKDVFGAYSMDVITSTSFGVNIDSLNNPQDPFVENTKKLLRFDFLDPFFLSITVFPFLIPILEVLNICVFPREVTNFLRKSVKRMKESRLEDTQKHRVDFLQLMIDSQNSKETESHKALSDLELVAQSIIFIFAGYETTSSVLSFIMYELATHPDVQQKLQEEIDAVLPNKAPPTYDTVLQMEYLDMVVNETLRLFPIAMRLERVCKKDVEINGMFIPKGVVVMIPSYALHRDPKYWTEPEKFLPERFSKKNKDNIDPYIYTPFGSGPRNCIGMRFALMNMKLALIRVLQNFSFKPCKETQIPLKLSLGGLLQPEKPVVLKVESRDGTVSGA

CC(C)(C)OCC1CO1 (stereo unspecified)
inactive: outcome [1] | caspase-3 activation [2] 0.741% | caspase-3 activation [3] 2.04% | outcome [4] | outcome [5] | Potency [6] | Potency [7] | Potency [8] | outcome [9] | outcome [10] | outcome [11] | outcome [12] | outcome [13] | Potency [14] | Potency [15] | Potency [16] | Potency [17]

CC(=O)c1ccccc1[N+](=O)[O-]
inactive: outcome [1] | caspase-3 activation [2] 0.797% | caspase-3 activation [3] 1.17% | outcome [4] | Potency [6] | Potency [7] | outcome [9] | outcome [10] | outcome [11] | outcome [12] | outcome [13] | Potency [14] | Potency [18] | Potency [15] | Potency [16] | Potency [17]

O=C(O)c1ccccc1[N+](=O)[O-]
inactive: outcome [1] | caspase-3 activation [2] 1.85% | caspase-3 activation [3] 2.82% | outcome [4] | outcome [5] | Potency [6] | Potency [7] | Potency [8] | outcome [9] | outcome [10] | outcome [12] | Potency [14] | Potency [15] | Potency [16] | Potency [17]

CCOc1ccc(NC(C)=O)cc1N
inactive: outcome [1] | caspase-3 activation [3] -1.58% | outcome [4] | Potency [6] | Potency [7] | outcome [9] | outcome [10] | outcome [11] | outcome [12] | outcome [13] | Potency [14] | Potency [18] | Potency [15] | Potency [16] | Potency [17]

O=C(O[C@@H](C(=O)O)[C@@H](OC(=O)c1ccccc1)C(=O)O)c1ccccc1
inactive: outcome [1] | caspase-3 activation [2] 0.201% | caspase-3 activation [3] -0.248% | outcome [4] | outcome [5] | Potency [6] | Potency [7] | outcome [9] | outcome [10] | outcome [11] | outcome [12] | outcome [13] | Potency [14] | Potency [18] | Potency [15] | Potency [16] | Potency [17]

NC(=O)/N=N/C(N)=O
inactive: outcome [1] | caspase-3 activation [2] 1.22% | caspase-3 activation [3] -1.75% | outcome [4] | Potency [6] | outcome [19] | Potency [8] | outcome [9] | outcome [11] | outcome [13] | Potency [18] | Potency [15] | Potency [16] | Potency [17]

CC(C)(O)C(=O)O
inactive: outcome [1] | caspase-3 activation [2] -0.178% | caspase-3 activation [3] 0.779% | outcome [4] | outcome [5] | Potency [6] | Potency [7] | Potency [8] | outcome [9] | outcome [10] | outcome [12] | outcome [13] | Potency [14] | Potency [15] | Potency [16] | Potency [17]

CC(=O)Nc1ccccc1C
inactive: outcome [1] | caspase-3 activation [2] 1.63% | caspase-3 activation [3] 3.57% | outcome [4] | outcome [5] | Potency [6] | Potency [7] | Potency [8] | outcome [9] | outcome [10] | outcome [11] | outcome [12] | Potency [14] | Potency [18] | Potency [15] | Potency [16] | Potency [17]

CC(C)CCOC(=O)/C=C/c1ccccc1
inactive: outcome [1] | caspase-3 activation [2] 1.34% | caspase-3 activation [3] 1.37% | outcome [4] | outcome [5] | Potency [6] | Potency [7] | Potency [8] | outcome [9] | outcome [10] | outcome [11] | Potency [14] | Potency [18] | Potency [15] | Potency [16] | Potency [17]

CCCCCCCCCCCCC1CO1 (stereo unspecified)
inactive: outcome [1] | caspase-3 activation [2] 0.543% | caspase-3 activation [3] 1.51% | outcome [4] | Potency [6] | Potency [7] | Potency [8] | outcome [9] | outcome [10] | outcome [11] | outcome [12] | outcome [13] | Potency [14] | Potency [18] | Potency [15] | Potency [16] | Potency [17]

COC(=O)CS
inactive: outcome [1] | caspase-3 activation [2] 0.405% | caspase-3 activation [3] -1.02% | outcome [4] | outcome [5] | Potency [6] | Potency [7] | outcome [9] | outcome [10] | outcome [11] | outcome [12] | outcome [13] | Potency [14] | Potency [18] | Potency [15] | Potency [16] | Potency [17]

N#Cc1ccccc1
inactive: outcome [1] | caspase-3 activation [2] 0.346% | caspase-3 activation [3] 1.36% | outcome [4] | outcome [5] | Potency [6] | Potency [7] | Potency [8] | outcome [9] | outcome [10] | outcome [12] | Potency [14] | Potency [18] | Potency [15] | Potency [16] | Potency [17]

CCC(C)(C)C
inactive: outcome [1] | caspase-3 activation [2] -0.587% | caspase-3 activation [3] -1.96% | outcome [4] | Potency [6] | Potency [7] | Potency [8] | outcome [9] | outcome [10] | outcome [11] | outcome [12] | outcome [13] | Potency [14] | Potency [18] | Potency [15] | Potency [16] | Potency [17]

CC(=O)c1ccccn1
inactive: outcome [1] | caspase-3 activation [2] 1.68% | caspase-3 activation [3] 0.0845% | outcome [4] | outcome [5] | Potency [6] | Potency [7] | outcome [9] | outcome [10] | outcome [11] | outcome [12] | outcome [13] | Potency [14] | Potency [18] | Potency [15] | Potency [16] | Potency [17]

Nc1nc(-c2ccccc2)cs1
active: Potency [7] 20 µM
inactive: outcome [1] | caspase-3 activation [3] 0.507% | outcome [4] | outcome [5] | Potency [6] | outcome [19] | outcome [9] | outcome [10] | outcome [11] | outcome [12] | Potency [14] | Potency [18] | Potency [15] | Potency [16] | Potency [17]

CCN(C(=O)N(CC)c1ccccc1)c1ccccc1
inactive: outcome [1] | caspase-3 activation [2] 2.86% | caspase-3 activation [3] 0.606% | outcome [4] | outcome [5] | Potency [6] | Potency [7] | Potency [8] | outcome [9] | outcome [10] | outcome [11] | outcome [12] | outcome [13] | Potency [14] | Potency [18] | Potency [15] | Potency [16] | Potency [17]

Cc1ccco1
inactive: outcome [1] | caspase-3 activation [2] 1.57% | caspase-3 activation [3] -0.963% | outcome [4] | outcome [5] | Potency [6] | Potency [7] | Potency [8] | outcome [9] | outcome [10] | outcome [11] | outcome [12] | outcome [13] | Potency [14] | Potency [15] | Potency [16] | Potency [17]

CC(O)COC(C)(C)C (stereo unspecified)
inactive: outcome [1] | caspase-3 activation [2] -0.238% | caspase-3 activation [3] 2.41% | outcome [4] | outcome [5] | Potency [6] | Potency [7] | Potency [8] | outcome [9] | outcome [10] | outcome [11] | outcome [12] | outcome [13] | Potency [14] | Potency [18] | Potency [15] | Potency [16] | Potency [17]

— PubChem BioAssay (NCATS)
